“And” between values parts separate entries of the source, which are not always exact repeats. Identical values can stand only once. Records with an inconclusive call do not appear. Where a call stands in place of a potency, no number is given. The source made the active and inactive calls. Calls follow the shape of the dose curve; as a rule, active = well fitted curve in the direction sought with a large enough effect in the repeat runs; inconclusive = weak or mixed curves; inactive = no such curve, though single readings can be large; an effect the other way counts as inactive or inconclusive.
Experiments:
[1] = target: Cytochrome P450 1A2 (Homo sapiens) (UniProt P05177); assay: Cytochrome P450 Family 1 Subfamily A Member 2 (CYP1A2) small molecule antagonists: luciferase reporter qHTS assay (AID 1671199)
Chain of Cytochrome P450 1A2 (Homo sapiens) (P05177 whole entry, looked up): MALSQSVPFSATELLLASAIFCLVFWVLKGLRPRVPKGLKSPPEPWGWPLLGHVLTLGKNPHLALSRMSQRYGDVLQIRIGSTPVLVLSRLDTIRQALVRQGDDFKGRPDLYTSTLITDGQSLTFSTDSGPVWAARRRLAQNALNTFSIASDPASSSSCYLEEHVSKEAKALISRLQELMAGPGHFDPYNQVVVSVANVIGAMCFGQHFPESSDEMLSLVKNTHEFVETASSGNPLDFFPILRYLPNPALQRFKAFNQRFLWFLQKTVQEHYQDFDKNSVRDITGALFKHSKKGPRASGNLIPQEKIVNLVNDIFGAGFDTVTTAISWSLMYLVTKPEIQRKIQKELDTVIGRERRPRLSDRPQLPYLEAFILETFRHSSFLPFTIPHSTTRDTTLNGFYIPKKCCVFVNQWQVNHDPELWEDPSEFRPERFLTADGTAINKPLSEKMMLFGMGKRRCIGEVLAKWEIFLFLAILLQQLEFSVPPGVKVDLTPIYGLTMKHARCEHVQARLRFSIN
Method in brief: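 P450-Glo CYP1A2, 1536-well qHTS: enzyme/proluciferin substrate + cpd (DMSO), 10 min RT; NADPH regen, 1 h RT; detection reagent, 20 min; luminescence, RLU.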

[2] = target: Voltage-gated inwardly rectifying potassium channel KCNH2 (Homo sapiens) (UniProt Q12809); assay: Human Ether-a-go-go-Related Gene (hERG) channel small molecule antagonists: fluorescence cell-based qHTS assay (AID 1671200)
Chain of Voltage-gated inwardly rectifying potassium channel KCNH2 (Homo sapiens) (Q12809 whole entry, looked up): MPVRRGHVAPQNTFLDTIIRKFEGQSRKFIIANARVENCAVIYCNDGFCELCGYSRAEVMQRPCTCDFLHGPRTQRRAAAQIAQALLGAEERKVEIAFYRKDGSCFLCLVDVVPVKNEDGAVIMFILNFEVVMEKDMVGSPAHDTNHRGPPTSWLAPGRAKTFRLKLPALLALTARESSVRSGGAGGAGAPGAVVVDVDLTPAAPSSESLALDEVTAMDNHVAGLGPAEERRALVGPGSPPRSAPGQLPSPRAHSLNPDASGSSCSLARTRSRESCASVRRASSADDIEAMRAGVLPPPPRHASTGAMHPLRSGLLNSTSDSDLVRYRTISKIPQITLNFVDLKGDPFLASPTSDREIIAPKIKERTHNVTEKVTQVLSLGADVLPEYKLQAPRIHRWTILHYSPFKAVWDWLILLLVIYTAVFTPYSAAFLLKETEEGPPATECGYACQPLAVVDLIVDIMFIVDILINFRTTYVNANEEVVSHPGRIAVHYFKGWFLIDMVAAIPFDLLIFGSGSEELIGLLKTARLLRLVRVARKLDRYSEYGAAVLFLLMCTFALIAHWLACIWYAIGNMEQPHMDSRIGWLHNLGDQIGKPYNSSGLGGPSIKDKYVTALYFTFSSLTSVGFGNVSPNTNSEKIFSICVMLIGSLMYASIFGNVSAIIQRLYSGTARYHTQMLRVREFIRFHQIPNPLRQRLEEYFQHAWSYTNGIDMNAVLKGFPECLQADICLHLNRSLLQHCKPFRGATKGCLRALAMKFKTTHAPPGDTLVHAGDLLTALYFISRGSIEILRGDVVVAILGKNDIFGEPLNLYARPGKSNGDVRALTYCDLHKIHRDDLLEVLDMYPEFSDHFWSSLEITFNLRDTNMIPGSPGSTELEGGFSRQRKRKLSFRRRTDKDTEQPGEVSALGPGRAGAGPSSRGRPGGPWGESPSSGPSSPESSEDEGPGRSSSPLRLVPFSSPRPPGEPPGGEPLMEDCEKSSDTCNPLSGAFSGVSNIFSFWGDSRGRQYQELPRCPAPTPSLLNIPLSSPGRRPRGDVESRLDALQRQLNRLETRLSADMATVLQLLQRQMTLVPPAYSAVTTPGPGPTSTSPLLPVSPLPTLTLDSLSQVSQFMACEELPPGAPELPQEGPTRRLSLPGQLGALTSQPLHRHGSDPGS
Method in brief: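 Quantitative HTS in hERG-U2OS cells: thallium entry through the channel reports activity, read as continuous 480/540 nm fluorescence over 2 min after stimulus addition.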

[3] = target: Cytochrome P450 3A4 (Homo sapiens) (UniProt P08684); assay: Cytochrome P450 Family 3 Subfamily A Member 4 (CYP3A4) small molecule antagonists: luciferase reporter qHTS assay (AID 1671201)
Chain of Cytochrome P450 3A4 (Homo sapiens) (P08684 whole entry, looked up): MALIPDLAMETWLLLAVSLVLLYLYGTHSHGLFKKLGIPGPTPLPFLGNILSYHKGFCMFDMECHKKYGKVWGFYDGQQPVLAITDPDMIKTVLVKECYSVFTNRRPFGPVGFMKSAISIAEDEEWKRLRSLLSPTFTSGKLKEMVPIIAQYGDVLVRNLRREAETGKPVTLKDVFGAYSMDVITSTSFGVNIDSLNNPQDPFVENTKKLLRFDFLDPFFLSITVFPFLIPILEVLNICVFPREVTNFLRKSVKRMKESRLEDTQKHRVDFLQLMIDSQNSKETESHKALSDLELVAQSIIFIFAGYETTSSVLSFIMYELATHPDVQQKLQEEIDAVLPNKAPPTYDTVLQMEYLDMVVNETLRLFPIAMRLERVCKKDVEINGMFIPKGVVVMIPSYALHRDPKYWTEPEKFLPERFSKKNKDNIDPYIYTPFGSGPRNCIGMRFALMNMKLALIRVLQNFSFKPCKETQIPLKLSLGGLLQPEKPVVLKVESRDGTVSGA
Method in brief: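 Inhibition of CYP3A4 is measured as loss of light: the enzyme converts a proluciferin substrate to luciferin, detected luminescently. Reaction ran 1 h at room temperature with NADPH regeneration after a 10 min compound preincubation.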

[4] = target: Cytochrome P450 2C9 (Homo sapiens) (UniProt P11712); assay: Cytochrome P450 Family 2 Subfamily C Member 9 (CYP2C9) small molecule antagonists: luciferase reporter qHTS assay (AID 1671198)
Chain of Cytochrome P450 2C9 (Homo sapiens) (P11712 whole entry, looked up): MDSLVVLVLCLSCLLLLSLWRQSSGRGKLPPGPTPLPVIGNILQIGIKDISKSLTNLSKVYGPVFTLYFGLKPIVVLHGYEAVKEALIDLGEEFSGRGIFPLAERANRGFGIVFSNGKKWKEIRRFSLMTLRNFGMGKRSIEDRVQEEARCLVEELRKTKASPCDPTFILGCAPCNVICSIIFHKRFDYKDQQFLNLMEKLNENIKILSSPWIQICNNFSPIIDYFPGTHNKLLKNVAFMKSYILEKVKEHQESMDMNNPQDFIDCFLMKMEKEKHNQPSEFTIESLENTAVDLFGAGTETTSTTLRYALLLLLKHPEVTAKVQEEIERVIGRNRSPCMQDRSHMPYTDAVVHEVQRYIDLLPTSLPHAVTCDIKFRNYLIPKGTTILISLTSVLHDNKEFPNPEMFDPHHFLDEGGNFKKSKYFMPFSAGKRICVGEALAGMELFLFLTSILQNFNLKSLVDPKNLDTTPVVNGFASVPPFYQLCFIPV
Method in brief: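 Enzyme-substrate mix preincubated with compound 10 min at room temperature; reaction started with NADPH regeneration solution, 1 h 37C. Luminescent luciferin product read after 20 min detection reagent.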
Also: nearly all actives have a fitted effect of over 50% in size.
Potency is read from the fitted curve at half-maximal effect.

SMILES | Potency [1] | Potency [2] | Potency [3] | Potency [4]
CN(C)[C@@H]1C(=O)C(C(N)=O)=C(O)[C@@]2(O)C(=O)C3=C(O)c4c(O)ccc(Cl)c4[C@@H](O)[C@H]3C[C@@H]12 | inactive | inactive | inactive | –
CCCCN1C(=O)[C@@H]([C@H](O)C2CCCCC2)NC(=O)C12CCN(Cc1ccc(Oc3ccc(C(=O)O)cc3)cc1)CC2 | inactive | 19.5 µM (active) | 17.8 µM (active) | inactive
CCCCCCCCCCCCCCCC[N+](C)(C)CCN(Cc1ccc(OC)cc1)c1ncccn1 | inactive | 0.338 µM (active) | – | 30.9 µM (active)
C1CCCC1 | – | inactive | inactive | inactive
CN(C)CCCOC1(Cc2ccccc2)CCCCCC1 | inactive | – | – | inactive
COc1cc(-c2ccc(N=C=O)c(OC)c2)ccc1N=C=O | inactive | inactive | – | inactive
CCc1cc(Cc2cc(CC)cc(C(C)(C)C)c2O)c(O)c(C(C)(C)C)c1 | inactive | – | 17.8 µM (active) | 3.17 µM (active)
CCc1cc(SCc2sc(-c3ccc(C(F)(F)F)cc3)nc2CN2CCN(c3ccc(OC)cc3)CC2)ccc1OCC(=O)O | inactive | 4.36 µM (active) | 11.2 µM (active) | 20 µM (active)
COc1ccc(CN2CCN(C(c3ccc(F)cc3)c3ccc(F)cc3)CC2)c(OC)c1OC | inactive | 0.674 µM (active) | – | 11 µM (active)
NC(=O)C1(N2CCCCC2)CCN(CCCN2c3ccccc3CCc3ccc(Cl)cc32)CC1 | inactive | 1.34 µM (active) | inactive | 7.76 µM (active)
CC(C)OC(=O)c1cc2c(OCC(O)CNC(C)(C)C)cccc2[nH]1 (stereo unspecified) | inactive | – | – | inactive
Cc1c(C)c2c(c(C)c1O)CCC(C)(COc1ccc(CC3SC(=O)NC3=O)cc1)O2 (stereo unspecified) | inactive | inactive | – | 5.03 µM (active) and 4.9 µM (active)
N#CC1(c2ccc(F)cc2)CCC(=O)CC1 | inactive | inactive | inactive | inactive
N#CSc1ccc(N)c([N+](=O)[O-])c1 | 1.6 µM (active) | inactive | – | 40.2 µM (active)
CCN(C(=O)c1cc(C)cc(OC[C@H](C)Nc2ccncc2)c1)C(C)C | inactive | 17.2 µM (active) | 0.992 µM (active) | 7.02 µM (active)
On1ccccc1=S | – | inactive | – | –
O=C1C=CC(=O)N1 | 32.6 µM (active) | inactive | inactive | inactive
COc1cccc2c1C(=O)c1c(O)c3c(c(O)c1C2=O)C[C@@](O)(C(=O)CO)C[C@@H]3O[C@H]1C[C@H](N)[C@H](O[C@@H]2CCCCO2)[C@H](C)O1 | inactive | inactive | – | 15.5 µM (active)
Oc1c(Cl)cc(Cl)c2cccnc12 | – | inactive | – | –
CN1CCN(CCC(=O)N2c3ccccc3Sc3ccc(C(F)(F)F)cc32)CC1 | – | 4.77 µM (active) | – | inactive
C[C@H](CCC(=O)O)[C@H]1CC[C@H]2[C@@H]3CC[C@@H]4C[C@H](O)CC[C@]4(C)[C@H]3CC[C@]12C | inactive | inactive | – | –
CCOc1nc2cccc(C(=O)OC(C)OC(=O)OC3CCCCC3)c2n1Cc1ccc(-c2ccccc2-c2nn[nH]n2)cc1 (stereo unspecified) | inactive | inactive | – | 10 µM (active)
CCCCCCCC/C=C/CCCCCCCC1=NCCN1CCO | – | – | 31.7 µM (active) | 25.2 µM (active)
